High-throughput results as filed in PubChem.
Only some compounds are listed: those with a hit (about 21% of all), similar ones and a draw of the others.
Pf growth 48h = inhibits P. falciparum growth in the first generation, 48 h | P. falciparum luciferase growth in erythrocytes, 48 h | Potency, µM (top dose mostly 28.7 µM), hits mostly inhibitors | actives 5.9% (n = 310,000) | AID 504832
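Luminescence readout; reporter = integrated firefly luciferase in P. falciparum. RBC culture at 2% hematocrit, 0.1% parasitemia final, 37 C/5% CO2; decreased signal taken as growth inhibition.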
Pf growth 96h = inhibits malaria parasite growth, 96 h. P. falciparum luciferase reporter growth, 96 h. Potency, µM (highest dose often 28.7 µM), actives largely listed as inhibitors. actives 6.9% (n = 320,000). AID 504834
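P. falciparum expressing integrated firefly luciferase, in erythrocytes at 2% hematocrit, 0.05% parasitemia, incubated with compounds 96 h at 37 C, 5% CO2. Growth inhibition read as loss of luminescence; two-generation exposure targets delayed-death apicoplast inhibitors.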
Cycloheximide cs = counter-screen for Shiga toxin inhibitors: cycloheximide protein synthesis inhibition | cell reporter, cycloheximide protein synthesis inhibition counterscreen | max response, % | actives 12% (n = 300,000) | AID 2314; in the data active = max response mostly above about 13%, no sharp cut-off; inactive = mostly below about 14%; note: read at 38.3 µM for the half of the compounds with a filed dose
Sm TGR block = inhibitors of Schistosoma mansoni thioredoxin glutathione reductase | purified TGR, DTNB reduction, TNB absorbance 405 nm | Potency, µM (highest dose often 114 µM), most hits filed as inhibitors | actives 3% (n = 360,000) | AID 485364; note: nearly all actives have a fitted effect of over 60% in size
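First, TGR (20 nM dispensed) and NADPH were mixed with compound. Second, a 15 min room-temperature incubation followed. Third, further NADPH and then DTNB were added to start the reaction. Finally, TNB absorbance was monitored kinetically.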
NS1 inh = influenza NS1 inhibition. Potency, µM (highest dose often 46.1 µM). actives 0.4% (n = 270,000). AID 2326; calls by dose curve; note: actives are rising curves; nearly all actives have a fitted effect of over 50% in size
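S. cerevisiae expressing influenza A NS1, grown in glucose, washed, then diluted 1:100 into pH 6.0 -URA galactose medium with 23 nl compound. Growth recovery read as OD600; NS1-free strain serves as control.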
Shiga inhibitor = blocks Shiga toxin action in Vero cells; Vero cells, Shiga toxin protein synthesis inhibition reporter; inhibition, % at 38.7 µM; actives 9.2% (n = 290,000); in the data active = inhibition mostly above about 28%, no sharp cut-off; inactive = mostly below about 43%
Of the large screens only hits and unclear results are named; the others gave an inactive call. Unless noted, calls come from the whole dose curve; as a rule, active = well fitted curve in the direction sought with a large enough effect; inconclusive = small, poorly fitted or top-dose-only effect, or another doubt; inactive = no such curve, though single readings can be large; an effect the other way counts as inactive or inconclusive.

Cc1ccc(S(=O)(=O)C(CNS(=O)(=O)c2ccc(F)c(C)c2)c2cccs2)cc1 (stereo not drawn)	Sm TGR block 0.631µM (no result: Pf growth 48h, Pf growth 96h, Cycloheximide cs, NS1 inh, Shiga inhibitor)
Cc1cc(C)c(OCC(=O)N/N=C/c2ccc3c(c2)OCO3)c(C)c1	Pf growth 96h 11.7µM
CCOc1ccc(-c2cc(C(=O)N3CCN(C)CC3)c3ccccc3n2)cc1	Cycloheximide cs 38, Shiga inhibitor 50 (no result: Pf growth 96h)
Cc1ccc(CCNC(=O)CCCn2c(=O)c3ccccc3n(Cc3ccccc3C#N)c2=O)cc1	none (no result: Pf growth 48h, Pf growth 96h, Cycloheximide cs, NS1 inh, Shiga inhibitor)
COc1cc(OC)cc(-c2sc3ccccc3c(=O)c2I)c1	none (no result: Pf growth 48h, Pf growth 96h, Sm TGR block, NS1 inh)
COc1ccc(S(=O)(=O)Nc2cc3c4c(c2)CCN4C(=O)CC3)cc1	Pf growth 48h inconclusive, Pf growth 96h inconclusive (no result: Cycloheximide cs, NS1 inh, Shiga inhibitor)
COc1ccc(NC(=O)NCc2cccnc2)cc1OC	none (no result: Pf growth 96h)
COCCN(C(=O)Cc1cccs1)c1nnc(-c2ccncc2)s1	Pf growth 96h inconclusive
COc1ccc(NC(=O)c2ccc(-c3ccccc3C(F)(F)F)o2)cc1	none
CC(C)CNC(=S)NC1CCCC1	none (no result: Pf growth 48h)
COc1ccc(CCNC(=O)c2cc(COc3c(F)cccc3F)on2)c(OC)c1	Pf growth 96h inconclusive, Cycloheximide cs 37, Shiga inhibitor 70
Cc1[nH]cnc1C(=O)N/N=C/c1ccc([N+](=O)[O-])s1	Pf growth 48h inconclusive, Pf growth 96h 1.9µM, Cycloheximide cs 24, Shiga inhibitor 55
Cc1ccc(-c2nnc(Nc3ccc(C(=O)N(C)C)cc3)c3ccccc23)cc1S(=O)(=O)NCC1CCCO1 (stereo not drawn)	Pf growth 48h 2.3µM, Pf growth 96h inconclusive
COC(=O)c1ccc(N2CCN(S(=O)(=O)c3c(C)cc(C)cc3C)CC2)c([N+](=O)[O-])c1	Pf growth 48h 12µM, Pf growth 96h inconclusive
CCCCCCCCNC(=O)CCNC(=O)c1ccc(C(C)(C)C)cc1	Pf growth 96h inconclusive (no result: Pf growth 48h)
CC1C2C(c3ccccc3)N(C)C(=O)N(C)C2N(C)C(=O)N1C (stereo not drawn)	NS1 inh inconclusive
CCCCCCN1C2=NCCN2c2ccccc21	Pf growth 48h 14.7µM (no result: Pf growth 96h)
Cc1ccc(S(=O)(=O)n2ccc3c(OCCOCCNCc4ccc(F)cc4)cccc32)cc1	Pf growth 48h 9.28µM, Pf growth 96h 10.4µM
CCC(C)NC(=O)c1cc(-c2ccccc2O)on1 (stereo not drawn)	Pf growth 96h inconclusive, Cycloheximide cs 52, Shiga inhibitor 84 (no result: Pf growth 48h)
COc1cccc(CNc2ncc(C(=O)Nc3cc(OC)c(OC)c(OC)c3)c(C)n2)c1	Pf growth 48h 10µM, Pf growth 96h inconclusive
Cc1ccc(NC(=O)C(=O)NCC(c2cccnc2)N2CCN(C)CC2)cc1C (stereo not drawn)	none (no result: Pf growth 48h, Pf growth 96h, Cycloheximide cs, NS1 inh, Shiga inhibitor)
NCCc1c(-c2ccccc2)n(-c2ccccc2)c2ccccc12	Pf growth 48h 14.7µM, Pf growth 96h inconclusive (no result: NS1 inh)
O=C(/C=C/c1ccco1)NCCc1ccc(F)cc1	Cycloheximide cs 57, Sm TGR block 7.1µM, Shiga inhibitor 56
O=C(O)c1ccc(N2C(=O)CCCC2=O)cc1	none
COC(=O)c1c(NC(NC(C)=O)C(Cl)(Cl)Cl)sc2c1CCCC2 (stereo not drawn)	Pf growth 48h inconclusive, Pf growth 96h 10µM
COc1cccc(COC(=O)c2cc(=O)[nH]c3ccc(S(=O)(=O)N4CCOCC4)cc23)c1OC	none (no result: Cycloheximide cs, NS1 inh, Shiga inhibitor)
COCCCN1CC(=O)N2C(c3cccc(OC)c3)c3[nH]c4ccccc4c3C[C@H]2C1=O (stereo partly drawn)	Pf growth 48h inconclusive, Pf growth 96h inconclusive
CCCN(CCC)c1nc2ccccc2nc1C(C#N)C(=O)OCCOC (stereo not drawn)	Pf growth 48h inconclusive
COc1ccc2[nH]c(=O)c(CN(Cc3ccco3)C(c3nnnn3Cc3ccccc3)C(C)C)cc2c1 (stereo not drawn)	Pf growth 96h 3.3µM (no result: Pf growth 48h)
Cc1ccc(C(C)C)c(OCC(O)CN(C)Cc2ccccc2)c1 (stereo not drawn)	Pf growth 96h 2.1µM (no result: Pf growth 48h)
CC(C)(C)C(=O)Nc1sc2c(c1C(=O)Nc1ccccn1)CCCC2	Pf growth 96h inconclusive
COC(=O)c1cc2sccc2n1Cc1nc(-c2ccc(Cl)cc2)oc1C	Pf growth 96h 10µM
COc1nc(NCc2cccnc2)nc(NC2CCCCC2)n1	Pf growth 48h inconclusive, Pf growth 96h inconclusive, Cycloheximide cs 71.3, Shiga inhibitor 34.8
CCc1ccc2c(c1)c(=O)c(S(=O)(=O)c1ccc(F)cc1)cn2CC(=O)Nc1ccccc1OC	none (no result: Pf growth 48h, Pf growth 96h, Cycloheximide cs, NS1 inh, Shiga inhibitor)
Cc1nc2ccccc2n1CC(O)Cn1c2ccccc2c2ccccc21 (stereo not drawn)	Pf growth 48h 12µM (no result: Pf growth 96h)
COc1ccc(CCNC(=O)C2CCCN2S(=O)(=O)c2cccc3nsnc23)cc1OC (stereo not drawn)	none
